KDM5B inh – KDM5B demethylase inhibition; KDM5B demethylase, FDH-coupled NADH fluorescence (FDH is formaldehyde dehydrogenase); Potency, µM (series often up to 57.7 µM), usual class: inhibitors; Q9UGL1; actives 2.6% (n = 220,000); active means well fitted inhibition curve with a large enough effect; further: 0% is about no effect; nearly all actives have a fitted effect of over 70% in size
Target sequence (Q9UGL1 whole entry, looked up): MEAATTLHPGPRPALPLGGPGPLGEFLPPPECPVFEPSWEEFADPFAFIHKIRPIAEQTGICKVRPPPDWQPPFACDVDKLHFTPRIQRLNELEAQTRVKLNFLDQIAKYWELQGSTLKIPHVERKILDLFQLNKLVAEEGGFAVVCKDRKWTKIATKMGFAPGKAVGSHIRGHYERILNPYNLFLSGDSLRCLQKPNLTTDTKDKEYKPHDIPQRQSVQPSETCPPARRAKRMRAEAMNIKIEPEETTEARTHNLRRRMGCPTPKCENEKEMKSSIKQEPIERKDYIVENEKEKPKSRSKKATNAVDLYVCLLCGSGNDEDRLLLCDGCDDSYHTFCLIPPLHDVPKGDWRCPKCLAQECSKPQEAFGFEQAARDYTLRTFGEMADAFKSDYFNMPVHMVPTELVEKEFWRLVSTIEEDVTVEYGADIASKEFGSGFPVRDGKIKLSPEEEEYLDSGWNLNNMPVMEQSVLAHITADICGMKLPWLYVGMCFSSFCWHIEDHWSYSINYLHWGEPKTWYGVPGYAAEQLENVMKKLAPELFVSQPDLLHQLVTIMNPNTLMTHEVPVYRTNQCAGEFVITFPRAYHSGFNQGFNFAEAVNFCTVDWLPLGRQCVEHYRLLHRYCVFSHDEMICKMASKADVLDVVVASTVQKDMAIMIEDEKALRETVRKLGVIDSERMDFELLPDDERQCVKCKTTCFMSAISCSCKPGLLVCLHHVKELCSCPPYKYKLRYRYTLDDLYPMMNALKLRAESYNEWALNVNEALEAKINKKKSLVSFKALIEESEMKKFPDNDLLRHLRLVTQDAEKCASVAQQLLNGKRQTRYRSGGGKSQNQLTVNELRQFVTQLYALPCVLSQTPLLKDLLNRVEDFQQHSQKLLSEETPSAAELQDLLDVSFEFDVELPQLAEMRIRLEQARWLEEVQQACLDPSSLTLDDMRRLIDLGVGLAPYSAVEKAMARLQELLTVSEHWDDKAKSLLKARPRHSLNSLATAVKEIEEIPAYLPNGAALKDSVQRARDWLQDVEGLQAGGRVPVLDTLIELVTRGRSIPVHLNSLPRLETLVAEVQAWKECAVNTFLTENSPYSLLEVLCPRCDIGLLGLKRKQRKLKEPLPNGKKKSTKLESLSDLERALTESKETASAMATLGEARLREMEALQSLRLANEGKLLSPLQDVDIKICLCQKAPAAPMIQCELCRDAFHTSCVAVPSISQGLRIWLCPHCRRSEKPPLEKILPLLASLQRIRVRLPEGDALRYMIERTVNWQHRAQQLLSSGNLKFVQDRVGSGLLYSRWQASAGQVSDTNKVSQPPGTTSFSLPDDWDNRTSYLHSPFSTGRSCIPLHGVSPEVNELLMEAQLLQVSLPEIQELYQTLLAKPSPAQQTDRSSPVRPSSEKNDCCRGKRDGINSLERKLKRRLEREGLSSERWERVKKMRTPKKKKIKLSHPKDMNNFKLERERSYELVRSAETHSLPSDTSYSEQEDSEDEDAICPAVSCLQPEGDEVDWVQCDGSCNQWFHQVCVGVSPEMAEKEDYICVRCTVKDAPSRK
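qHTS format, multiple compound concentrations. Buffer 50 mM HEPES pH 7.5/0.01% Tween-20; 200 nM KDM5BΔAP final; 10 min compound preincubation; substrate-mix levels 12.5 µM peptide, 25 µM α-KG, 0.25 mM NAD⁺; 30 min RT; ΔRFU.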
Numbers without * were called inactive; i = inactive. This is one part of a sample in which hits are shown more often than they occur. Potency means the concentration at half of the fitted maximal effect.

SMILES	KDM5B inh
COc1ccc(CN2Cc3[nH]cnc3C[C@H]2C(=O)N(C)Cc2ccccc2)c2ccccc12	i
Cc1ccc(-c2nc(C(=O)N3CCN(c4ccccc4)CC3)no2)cc1	i
COc1ccccc1CN1Cc2[nH]cnc2C[C@H]1c1nc(-c2cccc(C)c2)no1	i
COc1ccc(CN[C@H]2C[C@@H](Cc3cc(CN(C)c4ccccc4)on3)C2(C)C)cc1	i
O=C(Cc1ccc(Cl)cc1)Nc1nc2c(s1)CCCC2	i
CC(C)(C)NC(=O)c1ccc(C(=O)NCC2CC2)cc1	i
O=C(Sc1cccc2cccnc12)c1ccccc1Cl	i
CCCOc1ccc(C(=O)CCC(=O)OCC(=O)Nc2c(C)cc(C)cc2Cl)cc1	i
Cc1ccccc1C(=O)N1CCC2(CC1)OCCN2S(=O)(=O)c1ccc(Cl)cc1	i
CCOC(=O)c1ccc(NC(=O)C2=C(c3ccccc3)S(=O)(=O)CCO2)cc1	i
CN(CC(=O)Nc1cccc(F)c1)C(=O)c1ccncc1	i
CCc1nnc(CN(CC)C(=O)c2cc(S(N)(=O)=O)ccc2F)o1	i
CC(=O)c1ccc(NC(=O)Cn2ccc3cc(Cl)ccc32)cc1	i
COc1ccccc1N(CCC#N)C(=O)CN(C)CC(=O)Nc1ccccc1Cl	i
CN1CCCN(CC(=O)N2CCN(C)C3(CCNC(=O)CC3)C2)CC1 (centres undefined)	i
Cc1ccc(-c2ccc3nnc(CNC(=O)c4ccc5c(c4)OCO5)n3n2)cc1	i
Cc1cc(Br)ccc1NC(=O)c1nc2ccccc2nc1N1CCN(C)CC1	i
C=CCOc1cccc(NC(=O)c2cccc(OCC)c2)c1	i
CC1CN(c2ccccc2C=O)CC(C)O1 (centres undefined)	i
COc1cccc(CN2CC3(CCN(C)C3)c3cc(C(=O)NC4CCCCC4)ccc32)c1 (centres undefined)	35.5µM*
COc1ccc(-c2nc3c(c(=O)[nH]2)CCN(C(=O)Nc2cc(F)cc(F)c2)C3)cc1	17.8µM*
CC(=O)N1CCN([C@H]2[C@@H]3OC[C@@H](O3)[C@@H](NCc3ccccc3O)[C@@H]2O)CC1	i
O=C(O)COCC(=O)NCC1CCCO1 (centres undefined)	i
CCCCCCCNC(=O)CCC(=O)NCCC(C)C	i
O=C(O)CNS(=O)(=O)c1ccccc1C(F)(F)F	i
SMILES	KDM5B inh
COC[C@@H]1CN(c2ncccn2)C[C@H]1C(=O)NCc1ccccn1	14.1µM*
O=C1NC2(CCCCC2)NN1c1ccc(Br)cc1	i
Cc1ccc(NC(=O)N2Cc3[nH]cnc3C[C@H]2c2nc(-c3ccc(C)cc3)no2)cc1	i
CS(=O)(=O)N1CCC(Cc2ccc(C(=O)NCCN3CCOCC3)cc2)CC1	i
CN1c2cccnc2CN(C(=O)Nc2ccc(Cl)cc2)CC[C@H]1CO	i
CCc1ccc(CNC(=O)C2CCN(c3nc4ccccc4nc3C(F)(F)F)CC2)cc1	i
COc1ccccc1CC(=O)N1CCN(c2nc(-c3ccc(Cl)cc3)no2)CC1	i
CCN1C(=O)C2(C(C(=O)c3ccc(C)o3)=C(O)C(=O)N2CCN2CCOCC2)c2ccccc21 (centres undefined)	i
CSc1ccc(C(C)NC(=O)Cc2cccc(F)c2)cc1 (centres undefined)	i
N#CC1=C(N)OC2=C(C(=O)CC(c3ccccc3)C2)C1C1CCCCC1 (centres undefined)	i
Cc1nn(CC(=O)N2CCN(C(=O)CC(C)C)CC2)c(=O)c2ccccc12	i
O=C(NCc1nnc2ccc(-c3ccc(Cl)cc3)nn12)c1ccc(F)c(F)c1	31.6µM*
Cc1cc(F)cc(CC(=O)O)c1	i
Cc1ccc(NC(=O)Cn2nc(-c3cccs3)oc2=O)cc1C	i
OCC1(CCOc2ccccc2)CCN(c2nnnn2-c2ccccc2)CC1	i
O=C(Nc1ccccc1)c1cccc(CSc2cccc[n+]2[O-])c1	i
COc1cccc(-n2cnnc2SCc2csc(CC(=O)Nc3ccc(C)cc3)n2)c1	i
Fc1cccc(-c2nc(CN3CCOCC3)co2)c1	i
O=C(Cc1cccc(F)c1)N1CC(F)(F)C[C@H]1c1nc(C2CC2)no1	i
COc1ccc(-c2onc(C)c2C(=O)N(C)Cc2cc(OC)c(OC)c(OC)c2)cc1	i
CC(=O)N/C(=C/c1ccccc1)C(=O)OC(C(N)=O)c1ccccc1 (centres undefined)	i
COc1cccc(C2C(C#N)=C(N)OC3=C2C(=O)CC(c2ccccc2)C3)c1 (centres undefined)	i
O=C(c1cc2n(n1)CC(c1ccc(Cl)cc1)OC2)N1CCN(c2ccc(Cl)cc2)CC1 (centres undefined)	i
CCn1nccc1C(=O)N1CCC2(CC1)CCC(O)(CN(C)C)CC2	20µM*
Cc1ccc(NC(=O)c2cc3c(N4CCSCC4)nc(C)cn3n2)c(C)c1	31.6µM*
SMILES	KDM5B inh
COc1ccc(-c2nc3nc(C)cc(Nc4ccccc4C)n3n2)cc1	i
COc1ccc(NS(=O)(=O)c2ccc(N/N=C/c3ccc(C)s3)c([N+](=O)[O-])c2)cc1	i
CC(NC(=O)CSc1nnc(C2CC2)n1C1CC1)c1ccc2c(c1)CCCC2 (centres undefined)	i
COc1cccc(CNC(=O)Cn2c(=O)[nH]c3c(-c4ccccc4F)c[nH]c3c2=O)c1	i
COc1ccccc1CCC(=O)NC1CCN(c2cc(-c3ccccc3)[nH]n2)CC1	i
CCCC(=O)C1=C(NC(C)C(=O)O)CCCC1=O (centres undefined)	i
CN(C)c1cc(=O)c2ccnc(-c3ccc(N4CCOCC4)cc3)c2o1	31.6µM*
Cc1cc(/C=C/c2nc3c(ccc4ccccc43)s2)cc(C)c1O	i
N#Cc1ccc(C(=O)NCC(=O)N2CCCCCCNC(=O)CC2c2ccccc2)cc1 (centres undefined)	i
COCC(=O)N1CCCN(Cc2cccnc2)c2ccccc21	i
COc1ccc(-c2nc(-c3nnn4c3COC(c3ccc(OC)cc3)C4)no2)cc1 (centres undefined)	i
Cc1ccc(C(=O)NCCn2cccc2-c2nc(-c3ccccc3)no2)cc1	i
CN(C)C(=O)N1Cc2ccccc2OC2(CCN(C(=O)c3ccnc(N)c3)CC2)C1	89.1µM*
C=CCN(Cc1cccc(OCC(N)=O)c1)Cc1ccccc1C	i
O=C(CCCc1ccccc1)NC1CCN(c2cc(-c3ccccc3)[nH]n2)CC1	i
Cc1noc2c(NCc3ccccc3)cc(-c3cccnc3)nc12	i
c1cc(-c2ccnc3nc(C4CCCCC4)nn23)ccn1	31.6µM*
CN(C)C[C@@H]1CN(c2ncccn2)C[C@H]1NC(=O)c1cnco1	31.6µM*
CN(C)C(=O)c1cccnc1OC1CCN(CCc2ccccc2)CC1	i
COc1ccc(C(=O)NCc2nnc3c(-c4nc(C)no4)cccn23)cc1	25.1µM*
Cc1cc2oc(=O)cc(CN3CCC4(CC3)OCCO4)c2cc1C	i
CCOCCOC1CCN(C(=O)COc2ccccc2)CC1	i
O=C(NCc1ccc2c(c1)OCO2)c1ccc(-c2ccc(N3CCSCC3)nc2)cc1	28.2µM*
COc1ccccc1CNC(=O)c1c(C)sc2ccn(Cc3ccc(F)cc3)c(=O)c12	i
CSc1ccc(CNC(=O)CCn2ccn3nc4c(c3c2=O)CCCC4)cc1	i
COc1ccc(NC(=O)c2ccc3c(c2)C2(CCCN(C)C2)CN3C)cc1 (centres undefined)	i
Cc1ccc(-c2noc([C@@H]3C[C@@H](O)CN3Cc3ncc[nH]3)n2)cc1F	i
